Compounds with a hit are over-represented: about 21% of the library has one in this group of screens.
SARS PLpro yeast = qHTS of Yeast-based Assay for SARS-CoV PLP; AID 485353, 2010; 330,000 compounds, 0.19% hits; Potency, µM (titrated, usually from 32.9 µM), for inactives: at the top dose activity, positive = growth rescue, most hits filed as activators; S. cerevisiae expressing SARS-CoV PLpro, growth rescue; calls by dose curve; further: potency means the concentration at half of the fitted maximal effect; 0% is about no effect; nearly all actives have a fitted effect of over 55% in size
Shiga toxin inh = A qHTS for Small Molecule Inhibitors of Shiga Toxin; 290,000 compounds, 9.2% hits; inhibition, % at 38.7 µM; Vero cells, Shiga toxin protein synthesis inhibition reporter; in the data active means inhibition mostly above about 28%, no sharp cut-off; inactive means mostly below about 43%; further: 0% is about no effect
Pf growth 96h = Primary qHTS for delayed death inhibitors of the malarial parasite plastid, 96 hour incubation | 320,000 compounds, 6.9% hits | Potency, µM (series often up to 28.7 µM), for inactives: at the highest dose activity change, negative = inhibition, hits mostly inhibitors | P. falciparum luciferase reporter growth, 96 h | AID 504834, 2011; further: potency means the concentration at half of the fitted maximal effect; on the % scale 0 is the no-effect control and ±100 the full control effect
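Plates of compound plus infected erythrocytes (2% hematocrit, 0.05% parasitemia final) incubate 96 hours, 37 C, 5% CO2. Detection reagent added; reduced luminescence from the parasites' luciferase reporter flags inhibition.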
Cycloheximide cs = Cycloheximide Counterscreen for Small Molecule Inhibitors of Shiga Toxin | cell reporter, cycloheximide protein synthesis inhibition counterscreen | max response, % | 300,000 compounds, 12% hits | AID 2314, 2010; in the data active means max response mostly above about 13%, no sharp cut-off; inactive means mostly below about 14%; further: read at 38.3 µM for the half of the compounds with a filed dose; 0% is about no effect
NS1 function inh = qHTS Assay for Inhibitors of Influenza NS1 Protein Function; Potency, µM (highest dose often 46.1 µM), inactives show at the highest dose activity, positive = more growth; 270,000 compounds, 0.4% hits; AID 2326, 2010; calls by dose curve; further: potency means the concentration at half of the fitted maximal effect; actives are rising curves; nearly all actives have a fitted effect of over 50% in size
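Read-out: OD600 growth recovery of NS1-expressing budding yeast. Cells grown overnight at 30C in -URA glucose medium, washed, resuspended and diluted 1:100 in 2% galactose assay medium, pH 6.0. Same strain lacking NS1 served as positive control.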
Pf growth 48h = Primary qHTS for delayed death inhibitors of the malarial parasite plastid, 48 hour incubation; P. falciparum luciferase growth in erythrocytes, 48 h; Potency, µM (highest dose often 28.7 µM), inactives show at the top dose activity change, negative = inhibition, most hits filed as inhibitors; 310,000 compounds, 5.9% hits; further: potency means the concentration at half of the fitted maximal effect; on the % scale 0 is the no-effect control and ±100 the full control effect
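Luciferase-expressing parasites in RBCs, 2% Hct / 0.1% parasitemia final; RPMI 1640 + 0.5% Albumax; 37 C, 5% CO2, one generation; luminescence read-out, lower signal = inhibition.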
* hit, by the source's call; i = inactive; u = inconclusive; x = not tested or not shown; [ ] = remark or other dose. Unless noted, the call rests on the fitted dose curve; in most records, active means well fitted inhibition curve with a large enough effect; inconclusive means small, poorly fitted or top-dose-only effect, or another doubt; inactive means no such curve, though single readings can be large or run the other way.

SMILES	SARS PLpro yeast	Shiga toxin inh	Pf growth 96h	Cycloheximide cs	NS1 function inh	Pf growth 48h
C#C[C@]1(O)CC[C@H]2[C@H]3[C@H](CC[C@@]21C)C1=C(CC(=O)CC1)C[C@@H]3C	x	x	-25.7%	x	x	-5.4%
O=C(c1ccc(F)cc1F)N1CCN(S(=O)(=O)c2ccc3c(c2)OCCO3)CC1	-9.7%	x	9.28µM*	x	x	u
CCOC(=O)c1cn(CC)c2ccc(S(=O)(=O)N3CC(C)CC(C)C3)cc2c1=O (stereo not given)	4.8%	-8.4	68.7%	-3.7	0.9%	2.0%
NC(C(=O)O)c1nn[nH]n1 (stereo not given)	x	7.4	x	3.9	x	x
O=C(c1ccco1)n1nc(-c2ccc(Cl)cc2)nc1NCc1ccco1	x	37.7	-1.7%	1.6	3.8%	35.2%
COc1cc(C(=O)COC(=O)c2cnc(C)cn2)ccc1OC(F)F	4.0%	-7.2	-17.0%	0.6	-0.3%	-16.8%
CCOC(=O)C1=C(COC(=O)CCOc2ccccc2C)NC(=O)NC1C (stereo not given)	6.7%	x	27.4%	x	x	1.5%
CC1C(=O)N2CCCc3cc(S(=O)(=O)NCCc4ccccc4)cc1c32 (stereo not given)	-1.6%	-6.5	2.08µM*	-2.1	5.6%	-0.9%
O=C(N/N=C1/CCSC1)c1cccc([N+](=O)[O-])c1	-0.8%	49.9*	7.9%	-1.4	6.2%	-8.1%
COc1ccc(/C=C2/SC(=S)N(Cc3ccccc3)C2=O)cc1O	2.5%	120.1*	u	12.7	5.0%	8.28µM*
CCOC(=O)c1sc(Nc2nc3c(OC)cccc3s2)nc1C	-3.0%	81.3*	0.8%	49.8*	-7.9%	-89.7%
O=C(NCc1ccc(Cl)cc1)c1cc(S(=O)(=O)N2CCCCC2)c[nH]1	-1.7%	-11.2	20.1%	-1.0	8.8%	u
CCOc1ccc(C2C(C(C)=O)=C(O)C(=O)N2CCc2c[nH]c3ccccc23)cc1 (stereo not given)	1.6%	5.5	-8.3%	-2.1	4.5%	10.6%
NC(CS)C(=O)O (stereo not given)	x	x	-8.1%	x	x	4.26µM*
CN(C(=O)COc1cc(=O)n(C)c2ccccc12)c1ccc(Cl)cc1	5.8%	-6.8	u	-5.7	-13.9%	x
O=C(CSC(=S)N1CCCCC1)Nc1ncc2c(n1)CCCC2=O	-0.8%	11.7	11.4%	-2.3	-3.4%	3.3%
CC(=O)c1ccc(C(=O)N2CCc3c([nH]c4ccccc34)C2c2cccc(C)n2)s1 (stereo not given)	-0.9%	72.3	13.1µM*	1.8	3.6%	u
COc1ccc(C/C(N)=N/OC(=O)c2cccc([N+](=O)[O-])c2)cc1	-76.7%	-10.4	-3.7%	5.8	-36.2%	u
CC(C)Cn1cc(C(=O)NC2CCN(Cc3ccccc3)CC2)c2c3ccccc3n(C)c2c1=O	3.4%	-16.0	u	-2.0	5.6%	2.62µM*
CC(C)N(CCn1c(=S)[nH]c2ccccc2c1=O)C(C)C	2.0%	-13.4	2.94µM*	-1.8	1.1%	x
CCCCCOc1ccc(C(=O)CCN2CCOCC2)cc1	-9.5%	x	2.33µM*	-3.6	-26.5%	u
CCN(CC)c1ccc(NC(=O)c2cnccn2)cc1S(=O)(=O)Nc1ccc(OC)cc1	16.3%	-2.1	u	-1.2	-21.4%	u
CCN(Cc1ccc2c(c1)OCCO2)C(=O)CN1C(=O)NC2(CCc3ccccc32)C1=O (stereo not given)	0.0%	x	u	x	x	-12.9%
COc1ccc(-n2nc(C(=O)NCC(=O)N3CCC(C)CC3)c3ccccc3c2=O)cc1Cl	-2.4%	49.2*	-20.2%	37.6	11.9%	-42.8%
CCN(CC)c1ccc(NC(=O)c2ccccc2F)cc1S(=O)(=O)Nc1ccccc1OC	-6.4%	11.4	10.4µM*	-1.3	-4.7%	4.65µM*
Cc1cccnc1NC(=S)NCCc1ccccc1	-2.0%	70.2*	-3.0%	37.4*	-41.2%	3.8%
CCOC(=O)CN(C(=O)CSc1nnc(-c2ccc(OC)c(OC)c2)o1)c1ccc(F)cc1	-5.0%	8.2	x	-4.1	0.4%	x
Cc1ccc(C)c(N2N=C(C(=O)Nc3ccccc3N3CCOCC3)CCC2=O)c1	-1.1%	x	u	x	x	11.7µM*
CCOC(=O)c1sc(NC(=O)C2CC2)nc1C	-12.5%	28.8	u	5.5	-47.1%	x
